According to PubChem BioAssay (NCATS):
Inconclusive results are not listed. Values without a mark were called inactive. Activity calls are given as the source filed them. Calls follow the shape of the dose curve; as a rule, active = well fitted activation curve with a large enough effect; inconclusive = small, poorly fitted or top-dose-only effect; inactive = no such curve, though single readings can be large or run the other way.

molecular target: Arylsulfatase A (Homo sapiens) (UniProt P15289); assay: qHTS screen for enhancers of Arylsulfatase A (ASA1): LOPAC Validation Assay (AID 720538); conditions: ASA enzyme activity, LOPAC qHTS enhancer assay; series mostly up to 57.5 µM; activity change, positive = activation: at the top concentration; as to activity change, positive = activation: 0% is about no effect
Sequence (P15289 whole entry, looked up): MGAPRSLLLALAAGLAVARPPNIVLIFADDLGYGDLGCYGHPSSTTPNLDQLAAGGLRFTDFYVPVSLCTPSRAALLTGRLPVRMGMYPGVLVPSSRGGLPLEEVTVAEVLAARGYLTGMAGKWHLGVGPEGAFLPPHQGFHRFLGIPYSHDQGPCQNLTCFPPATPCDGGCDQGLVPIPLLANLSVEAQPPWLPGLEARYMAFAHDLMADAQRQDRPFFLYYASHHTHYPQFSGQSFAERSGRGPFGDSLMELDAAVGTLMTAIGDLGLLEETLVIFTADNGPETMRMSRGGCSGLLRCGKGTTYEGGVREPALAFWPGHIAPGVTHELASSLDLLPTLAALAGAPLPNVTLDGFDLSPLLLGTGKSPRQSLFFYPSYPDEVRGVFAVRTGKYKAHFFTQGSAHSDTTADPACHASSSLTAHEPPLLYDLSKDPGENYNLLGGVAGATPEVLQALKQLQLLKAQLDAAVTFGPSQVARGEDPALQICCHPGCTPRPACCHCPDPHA
Procedure, shortened: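 Read-out: fluorescence at Ex=525/Em=598 nm after 1N NaOH final stop. Patient fibroblasts carrying ASA-I179S had 48h compound exposure, then 14h room-temperature pNCS hydrolysis (0.5mM final) in lysis buffer. Signal increase = enhanced activity.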
Potency is read from the fitted curve at half-maximal effect.

| Compound | outcome | activity change, positive = activation [%] | Potency |
| --- | --- | --- | --- |
| CCNC(=O)[C@H]1O[C@@H](n2cnc3c(N)nc(NCCc4ccc(CCC(=O)O)cc4)nc32)[C@H](O)[C@@H]1O | inactive | – | – |
| N=C(N)SCCc1ccc(CCSC(=N)N)cc1 | – | 17.9 | – |
| CCOC(=O)C1=C(C)NC(C)=C(C(=O)OCC)C1c1c(F)c(F)c(F)c(F)c1F | – | -0.279 | – |
| CCOC(=O)N1CCN(/[N+]([O-])=N/Oc2ccc([N+](=O)[O-])cc2[N+](=O)[O-])CC1 | – | -22.1 | – |
| NCCSSCCN | inactive | – | – |
| O=C(O)CCCC[C@@H]1CCSS1 | – | -19.2 | – |
| Oc1cc(O)cc(/C=C/c2ccc(O)c(O)c2)c1 | – | – | 23.9 µM (active) |
| O=C1C(SCCO)=C(SCCO)C(=O)c2ccccc21 | – | -761 | – |
| CCCCCCCCCCCCCCCCCC(=O)OC(CC(=O)O)C[N+](C)(C)C (stereo not drawn) | – | -14.4 | – |
| O=C1/C(=C/c2ccsc2)CC/C1=C\c1cccs1 | – | -39.8 | – |
| C[N+](C)(CCCCCC[N+](C)(C)CCCN1C(=O)c2cccc3cccc(c23)C1=O)CCCN1C(=O)c2cccc3cccc(c23)C1=O | inactive | – | – |
| Nc1nc(Nc2ccccc2)nc2c1ncn2[C@@H]1O[C@H](CO)[C@@H](O)[C@H]1O | inactive | – | – |
| O=Nc1ccc2oc(=O)ccc2c1 | – | 2.49 | – |
| CC(N)C(=O)OC(C)(C)Cc1ccc(Cl)cc1 (stereo not drawn) | – | 6.34 | – |
| NCCCS(=O)(=O)O | – | 5.11 | – |
| C=CC(N)CCC(=O)O (stereo not drawn) | – | 34.6 | – |
| CC(C)(C)c1ccc(S(=O)(=O)/C=C/C#N)cc1 | – | -31.2 | – |

| Compound | outcome | activity change, positive = activation [%] | Potency |
| --- | --- | --- | --- |
| CC(C)NC[C@H](O)COc1cccc2[nH]ccc12 | – | 2.46 | – |
| CN(C)C(N)=NCCC[C@H](N)C(=O)O | – | -2.53 | – |
| O=C(O)CC[C@@H](C(=O)O)N1C(=O)c2ccccc2C1=O | – | -102 | – |
| O=C(O)CC1CCCc2ccccc2C1O (stereo not drawn) | – | -19.7 | – |
| CN1C2CC(OC(=O)[C@H](CO)c3ccccc3)CC1C1OC12 (stereo partly drawn) | inactive | – | – |
| CCc1c(C(=O)NCCc2ccc(N3CCCCC3)cc2)[nH]c2ccc(Cl)cc12 | inactive; inhibitor; fitted 0.6746 uM | – | – |
| Cc1cc(NC2CCCCC2)nc(-n2nc(C)cc2C)n1 | – | 13.4 | – |
| O=P(O)(O)C(Cl)(Cl)P(=O)(O)O | inactive | – | – |
| COc1ccc(/C=C/C(=O)Nc2ccccc2C(=O)O)cc1OC | – | – | 6.75 µM (active) |
| Cn1cc(C2=C(c3ccc(Cl)cc3Cl)C(=O)NC2=O)c2ccccc21 | – | -828 | – |
| CN1CCc2cc(NC(=O)Nc3cccnc3)ccc21 | – | -25 | – |
| O=C(O)[C@@H]1C[C@H](C(=O)O)N1 | – | -6.01 | – |
| N=c1ccn2c(n1)O[C@H]1[C@H](O)[C@@H](CO)O[C@H]12 | – | 18.3 | – |
| OC[C@H]1O[C@@H](n2cnc3c(NC4CCCC4)ncnc32)[C@H](O)[C@@H]1O | inactive | – | – |
| O=[N+]([O-])c1ccc(CSc2ncnc3c2ncn3[C@@H]2O[C@H](CO)[C@@H](O)[C@H]2O)cc1 | inactive | – | – |
| COc1ccc(NC(=O)/C=C/c2ccc(Cl)cc2)cc1 | – | 20.2 | – |
